HT1080-NT tox: qHTS for induction of synthetic lethality in tumor cells producing 2HG: qHTS for the HT-1080-NT fibrosarcoma cell line; HT-1080-NT fibrosarcoma viability, CellTiter-Glo ATP luminescence, 48 h; Potency, µM (titrated, usually from 46.1 µM), without a hit: at the top dose activity, negative = less viability, actives largely listed as cytotoxic; hit rate 1.6% among 360,000;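 further: NT is the 2HG producing partner of a matched IDH1 knockdown line; potency means the concentration at half of the fitted maximal effect; 0% = DMSO-treated cells and -100% = media-only wells without cells; nearly all actives have a fitted effect of over 55% in size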
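Viability of the 2HG-overproducing fibrosarcoma line after 48 hours of compound exposure at 37 degrees C was determined by luminescence with CellTiter-Glo, and concentration-effect curves were then fitted and categorized.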
IL-1B inflam inh: qHTS for Inhibitors of Inflammasome Signaling: IL-1-beta AlphaLISA Primary Screen; activity change, % at 57.5 µM; hit rate 4.7% among 360,000; THP-1 LPS/ATP IL-1B secretion, AlphaLISA, 16 h; stronger effect = lower value; in the data active means activity change below about -50%; inconclusive means mostly about -30% to -49%
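Secreted IL-1B measured by AlphaLISA bead assay after 16 h compound exposure of THP-1 cells; compounds (final up to 57.5 uM) added 1 h before LPS (250 ng/mL) and ATP (1.25 mM) stimulation; lower signal means less secretion.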
HT1080 IDH1KD tx: qHTS for induction of synthetic lethality in tumor cells producing 2HG: qHTS for the HT-1080-IDH1KD cell line. HT-1080 IDH1 knockdown viability, ATP luminescence, 48 h. Potency, µM (titrated, usually from 46.1 µM), without a hit: top-dose activity, negative = toxicity, actives largely listed as cytotoxic. hit rate 2% among 360,000. AID 686971, 2013;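 further: potency means the concentration at half of the fitted maximal effect; 0% = DMSO wells and -100% = cell-free medium wells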
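Assay cells: HT-1080 with IDH1 knockdown, 750 per well, RPMI/5% FBS. Exposure: 48 h at 37 °C following 2 h pre-incubation. Read: CellTiter-Glo luminescence; fitted concentration-response, curve class assigned.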
TDP1 cell noCPT: qHTS for Inhibitors of human tyrosyl-DNA phosphodiesterase 1 (TDP1): qHTS in cells in absence of CPT. hit rate 15% among 420,000. Potency, µM (series often up to 46.2 µM), for inactives: at the highest dose activity change, negative = growth inhibition, hits mostly inhibitors. DT40 Tdp1-/- hTDP1 cells, no CPT, ATP luminescence, 48 h; further: potency means the concentration at half of the fitted maximal effect; nearly all actives have a fitted effect of over 55% in size
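Chicken DT40 Tdp1-/- cells complemented with human TDP1, screened without camptothecin (DMSO vehicle only), 400 cells/well. Compounds pin-transferred, cells incubated at 37 °C for at least 48 hr. Growth read as ATP-dependent luminescence (CellTiter-Glo, 30 min at RT).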
TDP1 cell CPT: qHTS for Inhibitors of human tyrosyl-DNA phosphodiesterase 1 (TDP1): qHTS in cells in presence of CPT; hit rate 12% among 420,000; chicken DT40 Tdp1-/-;hTDP1 cells + 20 nM CPT, ATP luminescence, 48 h; AID 686979, 2013; Potency, µM (doses to about 46.2 µM), inactives show top-dose activity change, negative = growth inhibition, hits mostly inhibitors; further: potency means the concentration at half of the fitted maximal effect; nearly all actives have a fitted effect of over 55% in size
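Cell growth measured by CellTiter-Glo luminescence after a minimum 48 h, 37 C compound exposure with 20 nM CPT in Tdp1-knockout DT40 cells stably expressing hTDP1, seeded 400/well; qHTS titration format.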
The depositor's hits bear a star; ? = inconclusive; / = no result shown; [ ] = another dose, or the depositor's remark. Sampled rows, rich in hits. Any-hit rate of the full collection: about 19%. Unless noted, the call rests on the fitted dose curve; in most records, active means well fitted curve in the direction sought with a large enough effect; inconclusive means small, poorly fitted or top-dose-only effect, or another doubt; inactive means no such curve, though single readings can be large; an effect the other way counts as inactive or inconclusive. Unless noted, on the % scale 0 is the no-effect control and ±100 the full control effect.

SMILES	HT1080-NT tox	IL-1B inflam inh	HT1080 IDH1KD tx	TDP1 cell noCPT	TDP1 cell CPT
COC(=O)c1ccc2c(c1)NC(=O)C(N1CCOCC1)S2 (stereo not drawn)	2.1%[9.24 µM]	-13.2	-5.8%	-16.6%	-14.8%
CN(C)C(=O)N1CCN(c2nc(-c3ccccc3)cs2)CC1	-3.2%	-23.0	-10.5%	?	?
COc1cccc(-c2nc(N3CC(C)CC(C)C3)c3ccccc3n2)c1O (stereo not drawn)	-8.6%	20.1	-10.1%	?	?
Cc1ccc(S(=O)(=O)N(C)C)cc1NC(=O)CCCNC(=O)c1ccc(Cl)cc1	-11.6%	-5.8	0.5%	-2.6%	4.2%
NC(=O)C1CCN(C(=O)C(=O)c2cn(CC(=O)N3CCCCCC3)c3ccccc23)CC1	3.4%	6.2	4.9%	22.5%	-10.0%
COc1ccc(C(=O)N2CCN(c3cccc(Cl)c3)CC2)cc1	-8.1%	-59.0*	10.9%	16.4µM*	?
C[C@H](CO)N1C[C@H](C)[C@@H](CN(C)Cc2ccccn2)Oc2ncc(Br)cc2C1=O	9.9%	14.4	7.0%	3.4%	4.3%
COCCOC(=O)c1c(C)oc2ccc(NS(=O)(=O)c3ccc(C)cc3)cc12	19.2%	-10.2	-7.3%	25.9µM*	?
O=C(c1cccc(Br)c1)N1CCCc2ccccc21	-4.3%	36.5	-0.6%	?	?
O=C(NCCc1ccccc1)c1ccc(NC(=O)C2CCCC2)cc1	-0.3%	-11.0	2.4%	-23.7%	-21.3%
COc1cc(NS(=O)(=O)c2ccc(NC(C)=O)cc2)nc(OC)n1	12.3%	22.2	5.6%	-6.6%	-0.1%
CC(=O)Nc1ccc(S(=O)(=O)Nc2nc3ccccc3nc2Nc2ccc(O)cc2)cc1	-1.0%	-21.2	3.9%	-2.7%	3.9%
CN1CCN(C(=S)c2cn(Cc3ccc(Br)cc3)c3ccccc23)CC1	?	-11.5	?	?	20.6µM*
CC(C)c1nn2c(=O)cc(O)nc2s1	-3.3%	-3.6	-4.4%	-13.9%	-12.1%
COc1ccc(N2CCN(C(=O)CSc3ncnc4c3cnn4-c3ccccc3C)CC2)cc1	9.0%	7.1	0.3%	?	?
Cc1ccc2c(c1)nnn2C1CCN(S(=O)(=O)c2cccc(S(=O)(=O)N(C)C)c2)CC1	-21.5%	-16.5	-17.5%	14.6µM*	18.4µM*
CN1CCN(c2ccc(CNC(=O)C3(C)Cc4c(-c5ccc(C(N)=O)cc5)ccnc4O3)cc2)CC1 (stereo not drawn)	-14.1%	-4.0	20.4%	-15.7%	-17.0%
COc1cccc(Cn2c(=O)c(-c3ccc(F)cc3)nc3cnc(N(C)C)nc32)c1	/	/	/	8.5%	3.0%
O=C(COc1ccc(S(=O)(=O)N2CCCCC2)cc1)N1CCCC1	2.5%	6.2	1.4%	-2.8%	2.3%
COc1ccc(OC)c(Nc2nc(N)nc(-c3cc4ccccc4o3)n2)c1	-27.9%	-5.9	2.0%[9.24 µM]	18.4µM*	?
CN1OC[C@@H]2CN(S(=O)(=O)c3cccc(C(F)(F)F)c3)[C@H](c3ccc(-c4cccnc4)cc3)C[C@@H]21	-5.6%	21.8	?	20.6µM*	29.1µM*
O=C(COC(=O)c1ccccc1C(=O)c1ccccc1)NCCc1ccc(Cl)cc1Cl	?	-85.3*	?	20.6µM*	?
CCN1C[C@@H]2[C@@H]3C(=O)N(Cc4ccccc4)C(=O)[C@@H]3[C@](CC)(C1=O)N2C(=O)c1ccc(Cl)c(Cl)c1	-8.2%	-14.2	-3.8%	25.9µM*	16.4µM*
C1=C/C(=C2/C=Cc3ccccc32)c2ccccc2N1	/	/	/	-93.2%	?
Cc1ccc(S(=O)(=O)N2CCCCCC2)cc1C(=O)NCc1ccccn1	19.6%	19.3	7.7%	?	-11.6%
SMILES	HT1080-NT tox	IL-1B inflam inh	HT1080 IDH1KD tx	TDP1 cell noCPT	TDP1 cell CPT
CCOC(=O)C1CCCN(C(=O)c2cccc(NC(=O)c3nsc4ccccc34)c2)C1 (stereo not drawn)	/	/	/	20.6µM*	20.6µM*
COc1ccc(OC)c(C(=O)c2coc3ccc(O)c(CN(C)C)c23)c1	-1.8%	-1.0	-0.1%	?	-26.4%
Cn1cccc1/C=C1\SC(=Nc2ccccc2)NC1=O	?	139.7	5.17µM*	2.31µM*	2.91µM*
Cc1cccc(NC(=O)COC(=O)c2cccc3c2C(=O)c2ccccc2C3=O)c1C	-1.3%	-19.4	19.9%	16.4µM*	?
COc1ccc(-c2cc(C(F)(F)F)nc(SCC(=O)NC(C)c3ccccc3)n2)cc1 (stereo not drawn)	/	/	/	14.6µM*	?
CCCNC(=O)C1(C)CCCN(Cc2csc(-c3ccccc3)n2)C1 (stereo not drawn)	-27.0%	?	-3.8%	20.6µM*	?
COC(=O)/C(=N/Nc1ccc(C)cc1)N1CCCc2ccccc21	-3.3%	?	-4.0%	?	11.6µM*
CN1CCC2(CC1)N=C(c1ccc(F)cc1)C(=S)N2C(=O)c1ccccc1	-24.5%	0.0	-23.1%	11.6µM*	7.31µM*
O=[N+]([O-])c1cc(-c2csc(NC(CO)c3nc4ccccc4n3CCOCCO)n2)ccc1Cl (stereo not drawn)	-6.0%	0.0	-20.7%	18.4µM*	?
COc1ccc(NCc2cc(=O)[nH]c3ccccc23)cc1	-2.8%	-24.3	-7.8%	-20.4%	-3.4%
Cc1ccc(-c2nc3ccccc3o2)cc1NC(=O)COc1ccccc1C	/	/	/	3.9%	-8.1%
COc1cccc(NC(=O)C2(C)CCN2Cc2ccccc2OC(F)F)c1 (stereo not drawn)	?	-12.9	?	16.4µM*	20.6µM*
Cc1ccc(CONC(=O)c2ccc(C)cc2)cc1	19.5%	-27.3	4.9%	13.4%	-13.8%
O=c1cc(N2CCCCC2)c(-c2ccccc2)nn1Cc1ccccc1	-29.7%	-99.5*	?	?	?
N#Cc1c(C(F)(F)F)cc(-c2ccccc2)nc1SCCN1CCOCC1	-1.5%	-15.8	0.0%	?	20.6µM*

Screens (PubChem BioAssay)
